Drawing on PubChem BioAssay (NCI), this text covers growth for 40 compounds.

Compounds without any hit were thinned out: in the full panel of roughly 83,000, 20% have a hit.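 Note: values are percent growth. 100 is the growth of untreated cells, values between 100 and 0 indicate rising inhibition; between -100 and 0 indicates cell death.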 Calls of active or inactive are those of the source.

The test system of this test is SW-620 colon. Put plainly: NCI-60 one-dose screen, 48 h (100 = growth as untreated, 0 = no growth, -100 = all killed). The settings on record: 10 µM unless noted. As to the method: Growth inhibition of the SW-620 human tumor cell line is measured as a screen for anti-cancer activity. Cells are grown in 96 well plates and exposed to the test compound for 48 hours. Compounds are tested at a single concentration, which is 10^-5 M for most compounds. The reported endpoint is percent growth (GI% or GIPRCNT), where numbers from 0 - 100% represent growth inhibition, and numbers from -100% - 0 represent cell death. For example, a value of 40 represents 60% growth inhibition. A value of 0 means no net growth occurred over the course of the experiment. A value of -40 indicates 40% of cells at the beginning of the experiment died by the end of the experiment. A value of -100 means all cells are dead at the end of the experiment.
NCI-60 Human Tumor Cell Lines Screen was performed using the standard one-dose NCI protocol, which is described in more detail at https://dtp.cancer.gov/discovery_development/nci-60/default.htm.
Compounds with GIPRCNT values below 10 were considered active. Activity score was based on GIPRCNT using the following formula: […]
Score is 0 for GIPRCNT values of 100 or above, 50 for GIPRCNT values of 0, and 100 for GIPRCNT values of -100.
As for `CCCCCC(=O)OCc1ccccc1`, the growth was 98.1% (inactive).

On to `Cc1nc(Nc2cccnc2)sc1C(=O)/C=C/c1ccc(Cl)cc1`, for which the growth is 6.92% (active).

On to `CC(C)(C)c1ccc(S(=O)(=O)Oc2ccc3c4c(c(=O)oc3c2)CCCCC4)cc1`, for which the growth is 55.2% (inactive).

As to `COc1ccc(/C(=N/O)c2cc(OC)c(OC)c(OC)c2)c(OC)c1N`, the growth was 17.4% (inactive).

For `CCCCCCCCCCCCCCCCC(Br)C(=O)O` (stereo not given), the growth was 116% (inactive).

`CCNCc1ccncc1`: the growth was 100% (inactive).

Regarding `COc1ccc(C(=O)N2CCN(C(=O)c3cc(OC)c(OC)c(OC)c3)CC2)cc1OCCCCOc1cc2c(cc1OC)C(=O)N1CCC[C@H]1C=N2`, the growth was 110% (inactive).

With `C=CCN=C1NC(=O)/C(=C/c2cc(C(C)(C)C)c(O)c(C(C)(C)C)c2)S1`, the growth was 63.5% (inactive).

`CN(C)c1ccc(/C=C\N=Nc2ccc(Br)cc2)cc1`: the growth was 29.5% (inactive).

As for `COC1=CC(c2ccc[nH]2)=N/C1=C\c1[nH]c(C)c(C(=O)CCCCC(=O)Nc2ccccc2)c1C`, the growth was -87.8% (active).

As for `Cc1cnc(NC(=O)C(Cc2ccccc2)NC(=O)c2ccccc2)s1` (stereo not given), the growth was 80.3% (inactive).

`COC1=CC(c2ccc[nH]2)=N/C1=C\c1[nH]c(C)c(CCCn2cc(CCCCCCCCC[C@@H]3Cc4cc(O)ccc4C4CC[C@]5(C)[C@@H](O)CC[C@H]5C43)nn2)c1C` (stereo not given in full): the growth was 44.8% (inactive).

For `Cn1c(-c2nonc2NC(=O)c2ccc(F)cc2)nc2ccccc21`, the growth is 105% (inactive).

For `C=CCc1cc(Cl)cc2c(OC(C)=O)c(C(C)=O)c(-c3ccccc3)nc12`, the growth is 107% (inactive).

Take `COc1ccc(C(=O)/C=C/c2ccc(/C=C/c3cc(OC)c(OC)c(OC)c3)cc2)cc1`: the growth was 39.3% (inactive).

With `O=C(NNC(=S)Nc1ccccc1)c1ccccn1`, the growth is 42.1% (inactive).

`CC(C)CCN(CCCNc1c2c(nc3ccccc13)CCCC2)CCC(C)C`: the growth is 79.9% (inactive).

In the case of `CN(C)C/C=C/C(=O)Nc1cc2c(Nc3cccc(Cl)c3F)ncnc2cc1OCCOC(F)F`, the growth was 31% (inactive).

Take `O=c1[nH]c(CN2CCN(c3ccccc3F)CC2)nc2sc3c(c12)CCC3`: the growth is 105% (inactive).

As for `COc1ccc(S(=O)(=O)N2CCN(c3cc4c(cc3F)c(=O)c(C(=O)O)cn4C3CC3)CC2)c(OC)c1`, the growth is 105% (inactive).

`Cc1cc2c(c(=O)o1)C(c1ccc(OC(=O)N3CCOCC3)cc1)C(C#N)=C(N)O2` (stereo not given): the growth is 108% (inactive).

In the case of `NCCSC(c1ccccc1)(c1ccccc1)c1ccccc1`, the growth was 19.1% (inactive).

`C/C(=N\NC(=O)CC#N)c1cc2cc(Cl)ccc2o1`: the growth was 102% (inactive).

With `CC1=CNNc2c3ncnc-3ncn21`, the growth is 102% (inactive).

In the case of `COc1cc2nc(SCc3cc(OC)c(OC)c(OC)c3)n(Cc3ccccc3)c(=O)c2cc1OC`, the growth is 33.5% (inactive).

For `CCn1cc(C2NC(=O)c3cc(F)ccc3N2)c2cccc(Cl)c21` (stereo not given), the growth is 20.8% (inactive).

With `Cc1c(C2=NNC(c3ccc4c(c3)OCO4)C2)[n+]([O-])c2ccccc2[n+]1[O-]` (stereo not given), the growth is 98.4% (inactive).

Take `COc1cc(-c2csc(NC(=O)c3cc(C(F)(F)F)cc(C(F)(F)F)c3)n2)cc(OC)c1OC`: the growth is 44% (inactive).

As to `COC(=O)C(CC(=O)c1ccc(-c2ccccc2)cc1)c1ccccc1` (stereo not given), the growth was 26.9% (inactive).

For the compound `NC(N)=NC(N)=Nc1ccccc1-c1ccccc1`, the growth was 107% (inactive).

For the compound `CC1=C(C#N)C(C)(C)C(C#N)=C(C)N1`, the growth was 102% (inactive).

Turning to `CCC1CCc2nc3sc(C(=O)Nc4cccc(C)c4)c(N)c3cc2C1` (stereo not given), the growth is 53.2% (inactive).

As to `Cc1cc(C)c2c(=O)[nH]c(SCC(=O)Nc3cccc(S(=O)(=O)N(C)C)c3)nc2n1`, the growth was 105% (inactive).

On to `CC(C)(C)c1cn2cccc(C(=O)N3CCN(CC(=O)Nc4ccc(Cl)cc4C(=O)c4ccccc4Cl)CC3)c2n1`, for which the growth is 60.6% (inactive).

As to `CCC(c1ccc(OC)cc1)C(CC)c1ccc(OCC[N+](C)(C)C)cc1` (stereo not given), the growth is 70.6% (inactive).

Take `O=C(CCCn1c2c(sc3ccccc32)c(=O)n2nnc(-c3ccccc3)c12)NCCc1cnc[nH]1`: the growth is -84.5% (active).

On to `O=C1Nc2cc(Cl)ccc2Oc2cc(Oc3ccccc3)ccc21`, for which the growth was 16.6% (inactive).

In the case of `COc1ccc(OC)c(-c2ccc(-c3ccccc3N)c3[nH]c4ccccc4c23)c1`, the growth was 80.7% (inactive).

As for `Nc1c(C(=O)Nc2cccc(C(F)(F)F)c2)sc2nc3c(cc12)CCCCCC3`, the growth was 46% (inactive).

Consider `COc1ccc(NC(=O)CSc2nc3ccc(Cl)cc3c(=O)n2-c2ccccc2C(F)(F)F)c(OC)c1OC`, for which the growth is 94% (inactive).
